# Assay results as given in paper PMC5540273 (PLoS ONE, 2017).
# How the values were obtained:
# Settings in all cases: concentration: 1 μM, replicates: in singlicate; n = 1
# [1] = test system: SBK1
# [2] = test system: SGK2
# [3] = test system: SGK3
# [4] = test system: SGK
# [5] = test system: SIK2
# [6] = test system: SIK
# [7] = test system: SLK
# [8] = test system: T1, SNARK
# T1 construct: gene NUAK2
# [9] = test system: SNRK
# [10] = test system: SRC
# 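Also: KINOMEscan kinase panel screen.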
compound,measurement,setting,value
COc1ccc(Nc2nccc(N3CCC(NC(=O)Nc4ccc5c(c4)OCO5)C3)n2)cc1 (stereo not shown) [GSK1379745],%Inh,[1],21%
same,%Inh,[2],6%
same,%Inh,[3],6%
same,%Inh,[4],1%
same,%Inh,[5],0%
same,%Inh,[6],6%
same,%Inh,[7],27%
same,%Inh,[8],8%
same,%Inh,[9],0%
same,%Inh,[10],22%
CCc1nc(-c2cccc(C)c2)c(-c2ccnc(NC(=O)c3ccccc3)c2)s1,%Inh,[1],5%
same,%Inh,[2],17%
same,%Inh,[3],0%
same,%Inh,[4],13%
same,%Inh,[5],0%
same,%Inh,[6],25%
same,%Inh,[7],0%
same,%Inh,[8],0%
same,%Inh,[9],19%
same,%Inh,[10],5%
COc1cc2ncnc(Nc3ccc(OCc4ccccc4Br)c(Cl)c3)c2cc1OC.Cl [GI261590],%Inh,[1],7%
same,%Inh,[2],11%
same,%Inh,[3],0%
same,%Inh,[4],4%
same,%Inh,[5],12%
same,%Inh,[6],0%
same,%Inh,[7],86%
same,%Inh,[8],0%
same,%Inh,[9],0%
same,%Inh,[10],0%
Cl.c1ccc(Cn2ncc3cc(Nc4ncnc5ccccc45)ccc32)cc1 [GW273749],%Inh,[1],7%
same,%Inh,[2],0%
same,%Inh,[3],0%
same,%Inh,[4],0%
same,%Inh,[5],0%
same,%Inh,[6],0%
same,%Inh,[7],0%
same,%Inh,[8],10%
same,%Inh,[9],0%
same,%Inh,[10],10%
COc1ccc(NC(=O)c2ccc(-c3cc(-c4nnc(C)o4)ccc3C)cc2)cc1 [GW595885],%Inh,[1],26%
same,%Inh,[2],2%
same,%Inh,[3],0%
same,%Inh,[4],1%
same,%Inh,[5],0%
same,%Inh,[6],0%
same,%Inh,[7],10%
same,%Inh,[8],0%
same,%Inh,[9],0%
same,%Inh,[10],0%
FC(F)(F)c1ccc(-c2cc(-c3c[nH]nc3-c3ccccn3)ccn2)cc1 [GW599550],%Inh,[1],8%
same,%Inh,[2],9%
same,%Inh,[3],12%
same,%Inh,[4],0%
same,%Inh,[5],0%
same,%Inh,[6],0%
same,%Inh,[7],23%
same,%Inh,[8],10%
same,%Inh,[9],100%
same,%Inh,[10],3%
CC(=O)Nc1n[nH]c2ncc(-c3ccccc3)cc12 [SB-548492],%Inh,[1],4%
same,%Inh,[2],9%
same,%Inh,[3],14%
same,%Inh,[4],20%
same,%Inh,[5],12%
same,%Inh,[6],14%
same,%Inh,[7],20%
same,%Inh,[8],3%
same,%Inh,[9],1%
same,%Inh,[10],0%
CSc1nn2c(=O)cc(N3CCOCC3)nc2n1Cc1cccc(Cl)c1Cl [GSK2347225],%Inh,[1],6%
same,%Inh,[2],8%
same,%Inh,[3],1%
same,%Inh,[4],0%
same,%Inh,[5],72%
same,%Inh,[6],13%
same,%Inh,[7],18%
same,%Inh,[8],8%
same,%Inh,[9],0%
same,%Inh,[10],26%
Fc1cccc(COc2ccc(Nc3ncnc4sc(-c5ccc[nH]5)cc34)cc2Cl)c1 [GW707818],%Inh,[1],0%
same,%Inh,[2],0%
same,%Inh,[3],19%
same,%Inh,[4],0%
same,%Inh,[5],0%
same,%Inh,[6],0%
same,%Inh,[7],24%
same,%Inh,[8],15%
same,%Inh,[9],1%
same,%Inh,[10],0%
Fc1cccc(COc2ccc(Nc3ncnc4cc[nH]c34)cc2Cl)c1,%Inh,[1],52%
same,%Inh,[2],26%
same,%Inh,[3],40%
same,%Inh,[4],23%
same,%Inh,[5],0%
same,%Inh,[6],15%
same,%Inh,[7],34%
same,%Inh,[8],36%
same,%Inh,[9],21%
same,%Inh,[10],16%
CC(C)(C)c1ccc(-n2cnc3c(N)ncnc32)cc1 [SKF-97263],%Inh,[1],11%
same,%Inh,[2],0%
same,%Inh,[3],15%
same,%Inh,[4],2%
same,%Inh,[5],7%
same,%Inh,[6],0%
same,%Inh,[7],13%
same,%Inh,[8],18%
same,%Inh,[9],0%
same,%Inh,[10],1%
Oc1ccc2ncnc(Nc3ccc(OCc4ccccc4)cc3)c2c1 [GI262866],%Inh,[1],5%
same,%Inh,[2],0%
same,%Inh,[3],0%
same,%Inh,[4],6%
same,%Inh,[5],0%
same,%Inh,[6],0%
same,%Inh,[7],1%
same,%Inh,[8],0%
same,%Inh,[9],0%
same,%Inh,[10],0%
Clc1cc(Nc2ncnc3cc[nH]c23)ccc1OCc1ccccn1,%Inh,[1],41%
same,%Inh,[2],24%
same,%Inh,[3],28%
same,%Inh,[4],31%
same,%Inh,[5],8%
same,%Inh,[6],16%
same,%Inh,[7],21%
same,%Inh,[8],27%
same,%Inh,[9],26%
same,%Inh,[10],15%
c1ccc(-c2ccc3c(-c4ccnc(Nc5ccc6c(c5)OCCO6)n4)cnn3n2)cc1 [GW818941],%Inh,[1],7%
same,%Inh,[2],0%
same,%Inh,[3],8%
same,%Inh,[4],12%
same,%Inh,[5],10%
same,%Inh,[6],3%
same,%Inh,[7],20%
same,%Inh,[8],4%
same,%Inh,[9],0%
same,%Inh,[10],0%
CCC(CC)(CC)n1cnc2c(N)ncnc21 [SKF-97620],%Inh,[1],51%
same,%Inh,[2],3%
same,%Inh,[3],15%
same,%Inh,[4],0%
same,%Inh,[5],1%
same,%Inh,[6],0%
same,%Inh,[7],24%
same,%Inh,[8],28%
same,%Inh,[9],30%
same,%Inh,[10],0%
Cl.Cl.c1ccc(-c2cc3ccncc3cc2OC2CCNCC2)cc1 [GSK1122999],%Inh,[1],12%
same,%Inh,[2],7%
same,%Inh,[3],11%
same,%Inh,[4],0%
same,%Inh,[5],0%
same,%Inh,[6],0%
same,%Inh,[7],40%
same,%Inh,[8],23%
same,%Inh,[9],14%
same,%Inh,[10],0%
NC(=O)c1sc(-n2cnc3ccccc32)cc1OCc1ccccc1F [GSK1024306],%Inh,[1],21%
same,%Inh,[2],0%
same,%Inh,[3],0%
same,%Inh,[4],4%
same,%Inh,[5],0%
same,%Inh,[6],4%
same,%Inh,[7],63%
same,%Inh,[8],29%
same,%Inh,[9],0%
same,%Inh,[10],14%
Cn1ccc2ncnc(Oc3ccc(NC(=O)Nc4cccnc4)c(Cl)c3)c21,%Inh,[1],0%
same,%Inh,[2],8%
same,%Inh,[3],0%
same,%Inh,[4],3%
same,%Inh,[5],0%
same,%Inh,[6],19%
same,%Inh,[7],9%
same,%Inh,[8],0%
same,%Inh,[9],0%
same,%Inh,[10],16%
CCCc1ccc(S(=O)(=O)NC2CCN(c3ccnc(Nc4ccc(OC)cc4)n3)C2)cc1 (stereo not shown) [GSK1379737],%Inh,[1],100%
same,%Inh,[2],6%
same,%Inh,[3],0%
same,%Inh,[4],0%
same,%Inh,[5],0%
same,%Inh,[6],0%
same,%Inh,[7],15%
same,%Inh,[8],0%
same,%Inh,[9],0%
same,%Inh,[10],0%
COC(=O)c1cccc(NC(=O)NCCNc2ccnc(Nc3ccc(F)cc3)n2)c1 [GSK1379883],%Inh,[1],3%
same,%Inh,[2],0%
same,%Inh,[3],0%
same,%Inh,[4],0%
same,%Inh,[5],0%
same,%Inh,[6],0%
same,%Inh,[7],4%
same,%Inh,[8],0%
same,%Inh,[9],0%
same,%Inh,[10],0%
CC(C)N1CCC(n2cnc(-c3ccc(F)cc3)c2-c2ccnc(N)n2)CC1 [SB-223132],%Inh,[1],0%
same,%Inh,[2],0%
same,%Inh,[3],0%
same,%Inh,[4],0%
same,%Inh,[5],4%
same,%Inh,[6],14%
same,%Inh,[7],12%
same,%Inh,[8],0%
same,%Inh,[9],0%
same,%Inh,[10],0%
Nc1nc(-c2ccc3c(N)n[nH]c3c2)cc(N2CCC[C@@H](C(=O)Nc3ccccc3)C2)n1.O=C(O)C(F)(F)F.O=C(O)C(F)(F)F [GSK2288359],%Inh,[1],0%
same,%Inh,[2],0%
same,%Inh,[3],8%
same,%Inh,[4],0%
same,%Inh,[5],0%
same,%Inh,[6],0%
same,%Inh,[7],0%
same,%Inh,[8],21%
same,%Inh,[9],0%
same,%Inh,[10],0%
O=C(Nc1ccccc1F)NC1CCN(c2ccnc(Nc3ccc(F)cc3)n2)C1 (stereo not shown) [GSK1379722],%Inh,[1],21%
same,%Inh,[2],0%
same,%Inh,[3],0%
same,%Inh,[4],0%
same,%Inh,[5],0%
same,%Inh,[6],0%
same,%Inh,[7],5%
same,%Inh,[8],0%
same,%Inh,[9],0%
same,%Inh,[10],0%
CS(=O)(=O)CCNCc1ccc(-c2ccc3ncnc(Nc4ccc(OCc5ccccc5)c(Cl)c4)c3c2)o1.Cl [GW574783],%Inh,[1],3%
same,%Inh,[2],0%
same,%Inh,[3],0%
same,%Inh,[4],11%
same,%Inh,[5],0%
same,%Inh,[6],0%
same,%Inh,[7],25%
same,%Inh,[8],0%
same,%Inh,[9],0%
same,%Inh,[10],2%
Cl.Cn1ccc(-c2cccc(Nc3ccnc4cc(-c5nccs5)ccc34)c2)n1 [GW525701],%Inh,[1],0%
same,%Inh,[2],0%
same,%Inh,[3],14%
same,%Inh,[4],0%
same,%Inh,[5],0%
same,%Inh,[6],0%
same,%Inh,[7],42%
same,%Inh,[8],0%
same,%Inh,[9],0%
same,%Inh,[10],0%
COc1ccc(NC(=O)Nc2ccc(C)c(-c3ccc(C(=O)Nc4ccncc4)cc3)c2)cc1 [GSK1398475],%Inh,[1],0%
same,%Inh,[2],0%
same,%Inh,[3],10%
same,%Inh,[4],0%
same,%Inh,[5],0%
same,%Inh,[6],7%
same,%Inh,[7],0%
same,%Inh,[8],0%
same,%Inh,[9],0%
same,%Inh,[10],0%
Cn1cc(-c2ccc3c(c2)CCN3C(=O)Cc2cccc(C(F)(F)F)c2)c2c(N)ncnc21 [GSK2606414],%Inh,[1],9%
same,%Inh,[2],1%
same,%Inh,[3],21%
same,%Inh,[4],19%
same,%Inh,[5],0%
same,%Inh,[6],0%
same,%Inh,[7],14%
same,%Inh,[8],14%
same,%Inh,[9],1%
same,%Inh,[10],5%
CSc1ccc(NC2=C(c3ccccc3Cl)C(=O)NC2=O)cc1 [SB-342411],%Inh,[1],1%
same,%Inh,[2],0%
same,%Inh,[3],14%
same,%Inh,[4],0%
same,%Inh,[5],5%
same,%Inh,[6],0%
same,%Inh,[7],98.7%
same,%Inh,[8],19%
same,%Inh,[9],0%
same,%Inh,[10],38%
CCc1nc(-c2cccc(N(C)S(=O)(=O)c3ccccc3)c2)c(-c2ccnc(Nc3ccc(N4CCN(C(C)=O)CC4)nc3)n2)s1 [GSK1645895],%Inh,[1],5%
same,%Inh,[2],0%
same,%Inh,[3],19%
same,%Inh,[4],0%
same,%Inh,[5],0%
same,%Inh,[6],0%
same,%Inh,[7],3%
same,%Inh,[8],23%
same,%Inh,[9],0%
same,%Inh,[10],16%
C[C@@H]1CCN(C(=O)CO)C[C@@H]1N(C)c1ncnc2[nH]ccc12,%Inh,[1],0%
same,%Inh,[2],0%
same,%Inh,[3],1%
same,%Inh,[4],0%
same,%Inh,[5],0%
same,%Inh,[6],10%
same,%Inh,[7],0%
same,%Inh,[8],10%
same,%Inh,[9],3%
same,%Inh,[10],6%
COc1cc2c(Nc3cccc(NC(=O)c4ccccc4)c3)ncnc2cc1OCCCN1CCOCC1 [GSK223810],%Inh,[1],34%
same,%Inh,[2],13%
same,%Inh,[3],1%
same,%Inh,[4],0%
same,%Inh,[5],7%
same,%Inh,[6],0%
same,%Inh,[7],0%
same,%Inh,[8],0%
same,%Inh,[9],0%
same,%Inh,[10],94.7%
Fc1ccc(Nc2nccc(-c3c(-c4ccc(Cl)cc4)nn4ncccc34)n2)cc1F [GW829058],%Inh,[1],43%
same,%Inh,[2],17%
same,%Inh,[3],3%
same,%Inh,[4],18%
same,%Inh,[5],0%
same,%Inh,[6],0%
same,%Inh,[7],6%
same,%Inh,[8],0%
same,%Inh,[9],0%
same,%Inh,[10],14%
O=C(Nc1n[nH]c2nc(-c3ccco3)c(Br)cc12)c1ccc(CN2CCCC2)cc1.O=C(O)[C@H](O)[C@@H](O)C(=O)O [SB-742352],%Inh,[1],12%
same,%Inh,[2],1%
same,%Inh,[3],0%
same,%Inh,[4],17%
same,%Inh,[5],3%
same,%Inh,[6],0%
same,%Inh,[7],25%
same,%Inh,[8],0%
same,%Inh,[9],0%
same,%Inh,[10],22%
Cc1ccc(NC(=O)c2cccc(C#N)c2)cc1-c1ccc(C(=O)Nc2ccncc2)cc1 [GSK1398463],%Inh,[1],0%
same,%Inh,[2],10%
same,%Inh,[3],2%
same,%Inh,[4],0%
same,%Inh,[5],15%
same,%Inh,[6],0%
same,%Inh,[7],0%
same,%Inh,[8],0%
same,%Inh,[9],17%
same,%Inh,[10],26%
